PubChem BioAssay (Tox21)
Values joined by “and” are separate entries in the source; they are usually repeats but may differ in a detail not shown here. Equal entries are not always repeated. Inconclusive results are not listed. Some compounds were tested as several samples or in several runs, with calls that do not always agree. Active and inactive are the calls of the source. Unless noted, calls follow the shape of the dose curve; as a rule, active = well fitted curve in the direction sought with a large enough effect in the repeat runs; inconclusive = weak or mixed curves; inactive = no such curve, though single readings can be large; an effect the other way counts as inactive or inconclusive.

Experiments:
[1] = biological target: Peroxisome proliferator-activated receptor delta (Homo sapiens) (UniProt Q03181); experiment: qHTS assay to identify small molecule agonists of the peroxisome proliferator-activated receptor delta (PPARd) signaling pathway (AID 743212; calls by dose curve)
Sequence of Peroxisome proliferator-activated receptor delta (Homo sapiens) (Q03181 whole entry, looked up): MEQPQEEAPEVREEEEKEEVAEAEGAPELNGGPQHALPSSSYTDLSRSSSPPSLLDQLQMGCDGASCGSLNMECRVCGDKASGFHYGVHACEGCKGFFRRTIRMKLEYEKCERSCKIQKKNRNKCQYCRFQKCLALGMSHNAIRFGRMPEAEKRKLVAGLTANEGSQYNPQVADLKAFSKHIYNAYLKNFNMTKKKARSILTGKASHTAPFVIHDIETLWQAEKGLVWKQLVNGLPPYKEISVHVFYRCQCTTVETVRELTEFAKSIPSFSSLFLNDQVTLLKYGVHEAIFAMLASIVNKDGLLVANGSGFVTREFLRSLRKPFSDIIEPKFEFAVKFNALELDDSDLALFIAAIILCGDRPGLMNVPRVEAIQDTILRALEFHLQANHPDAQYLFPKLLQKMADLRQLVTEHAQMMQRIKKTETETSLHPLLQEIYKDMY
Outline: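 HEK293H UAS-bla reporter cells, human PPARd system; compounds delivered in DMSO after 5 h plating, then at 37 C. Beta-lactamase FRET read, 2 h RT substrate step.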

[2] = qHTS assay to identify small molecule antagonists of the peroxisome proliferator-activated receptor delta (PPARd) signaling pathway - cell viability counter screen (AID 743213); also: nearly all actives have a fitted effect of over 50% in size; also: potency is read from the fitted curve at half-maximal effect
Outline: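 Same-well viability: cells pre-incubated 5 h, dosed with compound plus 300 nM L165041, kept 17 h at 37 C, FRET substrate 2 h RT, then CellTiter-Glo 30 min RT and luminescence.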

[3] = biological target: Peroxisome proliferator-activated receptor delta (Homo sapiens) (UniProt Q03181); experiment: qHTS assay to identify small molecule antagonists of the peroxisome proliferator-activated receptor delta (PPARd) signaling pathway (AID 743215; active = well fitted inhibition curve with a large enough effect in the signal ratio in the repeat runs, not every such curve was filed as active; the % refers to the signal ratio;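 also: cells stimulated with agonist L165041 at 300 nM final during compound exposure; series mostly up to about 62 µM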)
Outline: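 Read-out is beta-lactamase FRET fluorescence, measured 2 h after substrate addition at room temperature. Beforehand, UAS-bla HEK293H cells carrying the PPARd reporter were exposed to compounds with L165041 at 300 nM final for 17 h at 37 C.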

[4] = biological target: Bile acid receptor (Homo sapiens) (UniProt Q96RI1); experiment: qHTS assay to identify small molecule antagonists of the farnesoid-X-receptor (FXR) signaling pathway (AID 743217; active = well fitted inhibition curve with a large enough effect in the signal ratio in the repeat runs, not every such curve was filed as active; the % refers to the signal ratio)
Sequence of Bile acid receptor (Homo sapiens) (Q96RI1 whole entry, looked up): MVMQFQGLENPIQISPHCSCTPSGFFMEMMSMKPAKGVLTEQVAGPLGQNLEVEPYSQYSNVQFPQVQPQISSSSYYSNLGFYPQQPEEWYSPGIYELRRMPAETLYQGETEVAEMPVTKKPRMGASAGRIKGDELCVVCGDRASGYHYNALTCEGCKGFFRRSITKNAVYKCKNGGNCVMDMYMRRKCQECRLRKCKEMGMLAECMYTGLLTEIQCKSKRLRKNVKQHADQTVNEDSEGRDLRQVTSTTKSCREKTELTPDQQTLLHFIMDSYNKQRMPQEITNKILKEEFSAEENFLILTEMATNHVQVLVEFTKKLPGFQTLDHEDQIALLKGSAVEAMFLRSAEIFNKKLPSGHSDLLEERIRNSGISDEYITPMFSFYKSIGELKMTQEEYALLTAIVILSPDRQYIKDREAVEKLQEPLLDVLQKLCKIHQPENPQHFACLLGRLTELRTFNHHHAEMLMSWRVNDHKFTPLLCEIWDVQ
Outline: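 HEK 293T FXR-UAS-bla, 5000 cells/well; compound + CDCA 50 uM final; 16 h, 37 °C; B/G FRET substrate 2 h RT; fluorescence.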

[5] = biological target: Bile acid receptor (Homo sapiens) (UniProt Q96RI1); experiment: qHTS assay to identify small molecule agonists of the farnesoid-X-receptor (FXR) signaling pathway (AID 743220; active = well fitted activation curve with a large enough effect in the signal ratio in the repeat runs, not every such curve was filed as active; the % refers to the signal ratio)
Outline: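 Beta-lactamase reporter under UAS control in GeneBLAzer FXR HEK 293T cells (5000/well) measured with LiveBLAzer FRET substrate after 2 h at room temperature. Compound exposure lasted 16 h at 37C.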

[6] = qHTS assay to identify small molecule antagonists of the farnesoid-X-receptor (FXR) signaling pathway - cell viability counter screen (AID 743221; active = well fitted cell-killing curve with a large enough effect in the repeat runs, not every such curve was filed as active; also: nearly all actives have a fitted effect of over 50% in size)
Outline: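 Cytotoxicity counter screen run in the FXR-bla reporter wells: HEK 293T cells exposed to compound with 50 uM (final) chenodeoxycholic acid for 16 h, 37 C, then viability measured by CellTiter-Glo luminescence after 30 min, room temperature.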

[7] = qHTS assay to identify small molecule agonists of the peroxisome proliferator-activated receptor delta (PPARd) signaling pathway - cell viability counter screen (AID 743211); also: nearly all actives have a fitted effect of over 55% in size
Outline: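 Viability was measured as CellTiter-Glo luminescence (30 min, room temperature) in the same wells as the beta-lactamase readout. GeneBLAzer PPARd UAS-bla HEK293H cells received compound after 5 h plating and were incubated 17 h at 37 C.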

[8] = qHTS assay to identify small molecule agonists of the farnesoid-X-receptor (FXR) signaling pathway - cell viability counter screen (AID 743218); also: nearly all actives have a fitted effect of over 45% in size
Outline: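 HEK 293T FXR-bla cells; 5 h pre-incubation, 16 h compound exposure at 37 C; LiveBLAzer substrate 2 h RT, then CellTiter-Glo 30 min RT, luminescence.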

[9] = biological target: Vitamin D3 receptor (Homo sapiens) (UniProt P11473); experiment: qHTS assay to identify small molecule agonists of the vitamin D receptor (VDR) signaling pathway (AID 743222; calls by dose curve)
Sequence of Vitamin D3 receptor (Homo sapiens) (P11473 whole entry, looked up): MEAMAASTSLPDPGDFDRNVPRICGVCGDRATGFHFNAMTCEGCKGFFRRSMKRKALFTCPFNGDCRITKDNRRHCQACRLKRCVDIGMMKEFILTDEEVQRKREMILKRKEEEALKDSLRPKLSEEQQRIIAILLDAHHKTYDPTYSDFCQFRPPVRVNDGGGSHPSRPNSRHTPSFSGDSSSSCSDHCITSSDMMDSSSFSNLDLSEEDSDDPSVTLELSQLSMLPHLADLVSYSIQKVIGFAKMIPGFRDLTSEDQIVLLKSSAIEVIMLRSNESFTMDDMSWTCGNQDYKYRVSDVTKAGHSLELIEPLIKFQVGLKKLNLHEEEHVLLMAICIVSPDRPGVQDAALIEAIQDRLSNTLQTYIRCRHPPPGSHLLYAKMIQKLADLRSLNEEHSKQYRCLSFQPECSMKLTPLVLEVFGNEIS
Outline: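 VDR-bla cells, 2,000/well; 4 h preincubation 37C; cpd (DMSO) 16 h; LiveBLAzer B/G substrate 2 h RT; fluorescence intensity read.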

[10] = biological target: Vitamin D3 receptor (Homo sapiens) (UniProt P11473); experiment: qHTS assay to identify small molecule antagonists of the vitamin D receptor (VDR) signaling pathway (AID 743223; active = well fitted inhibition curve with a large enough effect in the signal ratio in the repeat runs, not every such curve was filed as active; the % refers to the signal ratio)
Outline: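 Antagonist mode: compound added to VDR-bla cells alongside agonist 1alpha,25-dihydroxyvitamin D3 (3 nM final), incubation 16 h at 37C. Read-out is LiveBLAzer FRET fluorescence, 2 h at room temperature.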

Measured: Potency

O=C(c1ccc(O)cc1)c1ccc(O)cc1O
inactive: [1] | [2] | [3] | [4] | [5] | [6]

OCC#CCO
not listed: [1] | [3] | [10]
inactive: all other assays above

CN(C)c1cccc(O)c1
inactive: [7] | [1] | [3] | [6]

O=[N+]([O-])c1cc(N(CCO)CCO)ccc1NCCO
not listed: [2] | [4] | [5]
inactive: all other assays above

CNC[C@H](O)[C@@H](O)[C@H](O)[C@H](O)CO
not listed: [7] | [9]
inactive: all other assays above

CC1Cc2ccccc2N1NC(=O)c1ccc(Cl)c(S(N)(=O)=O)c1 (stereo not given)
inactive: [7] | [2] | [6]

CC1CC(OC(=O)c2ccccc2O)CC(C)(C)C1 (stereo not given)
inactive: [7] | [1] | [3] | [8] | [6]

C=C(C)C(=O)OCCCCCC
inactive: [7] | [1] | [6] | [10]

Oc1ccc2ccccc2c1
inactive: [7] | [8] | [6] | [10]
inactive and 3.89 µM (active): [2]

O=S(=O)(O)c1cc(S(=O)(=O)O)c2c(N=Nc3ccccc3)c(O)ccc2c1
not listed: [2] | [8] | [10]
inactive: all other assays above

CC(=O)Nc1ccc(C(=O)O)cc1
inactive: [7] | [6]

Oc1ccc(OCc2ccccc2)cc1
not listed: [7] | [9] | [10]
inactive: all other assays above

O=c1c(-c2ccc(O)cc2)coc2cc(O)ccc12
inactive: [7] | [1] | [3] | [8] | [5] | [6]

O=C1CCCCC1
inactive: [7] | [1] | [3] | [6]

CN(CCOc1ccc(CC2SC(=O)NC2=O)cc1)c1ccccn1 (stereo not given)
inactive: [7] | [2] | [4] | [8] | [5] | [6]

COCC(C)O (stereo not given)
inactive: [7] | [2] | [8] | [6] | [9] | [10]

O=S(=O)(O)CCS
not listed: [7] | [9] | [10]
inactive: all other assays above

CC1=CC[C@H]2C[C@@H]1C2(C)C
inactive: [7] | [1] | [8] | [6] | [9]

O=C(Oc1ccccc1)c1ccc(O)cc1
inactive: [7] | [1] | [8] | [6] | [9]

NC(=O)NNc1ccccc1
inactive: [7] | [8] | [6] | [10]

Cc1cc(NS(=O)(=O)c2ccc(N)cc2)no1
inactive: [7] | [4] | [5] | [6] | [9] | [10]

CCOC(=O)C1OC1c1ccccc1 (stereo not given)
not listed: [2] | [4] | [5]
inactive: all other assays above

CCCCCCC(C)(C)S
inactive: [7] | [4] | [8] | [5] | [6]

CC[Si](OC(C)=O)(OC(C)=O)OC(C)=O
inactive: [7] | [1] | [3] | [6]

Cc1cc(Cc2ccc(N)c(C)c2)ccc1N
inactive: [7] | [4] | [8] | [5] | [6]

Cc1ccc(C)c(C)c1
inactive: [7] | [1] | [3] | [8] | [6] | [10]

O=S(=O)(Oc1ccc(Cl)cc1Cl)c1ccccc1
inactive: [7] | [1] | [3] | [8] | [6] | [9]

CC(=O)CCc1ccccc1
inactive: [7] | [2] | [6] | [9] | [10]

CC(C)NCC(O)COc1cccc2ccccc12 (stereo not given)
inactive: [4] | [8] | [5] | [6] | [9]
active: [2] 49.5 µM and 21.9 µM

CCCCCCCCCC(=O)O
inactive: [3] | [8] | [6]

Cc1cc(O)cc(C)c1Cl
inactive: [1] | [2] | [3] | [6]
